Many of the other results were omitted from the sample, so hits are more common in it than they were.
RECQ1 inh-1: qHTS Assay for Inhibitors of RecQ-Like Dna Helicase 1 (RECQ1); Potency, µM (doses to about 57.3 µM), for the others: at the top dose activity, negative = inhibition, most hits filed as inhibitors; AID 2549, 2010; RECQ1 DNA unwinding, red fluorescence kinetic read; ATP-dependent DNA helicase Q1 (Homo sapiens), P46063; hit rate 0.54% among 240,000;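 also: plate controls were vehicle for no effect and no enzyme for full effect; nearly all actives have a fitted effect of over 30% in size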
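RECQ1T1 50 nM; forked duplex (20 bp + 30-nt ss tails) 200 nM, ATP 2 mM final; pH 8.0, 2 mM MgCl2, 2.5 ug/ml poly(dI-dC); 15 min compound preincubation; discontinuous kinetic read over 2 h at RT.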
KDM4E inh: qHTS Assay for Inhibitors of Human Jumonji Domain Containing 2E (JMJD2E). Lysine-specific demethylase 4E (Homo sapiens), B2RXH2. JMJD2E catalytic domain, FDH-coupled NADH fluorescence (FDH is formaldehyde dehydrogenase). Potency, µM (top dose mostly 57.1 µM), for the others: at the highest dose activity change, negative = inhibition, actives largely listed as inhibitors. hit rate 1.6% among 230,000. AID 2147, 2009; active = well fitted inhibition curve with a large enough effect, not every such curve was filed as active; inconclusive = small, poorly fitted or top-dose-only effect, or another doubt; inactive = no such curve, though single readings can be large or run the other way;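 also: 0% = wells with enzyme and -100% = buffer wells without enzyme; nearly all actives have a fitted effect of over 50% in size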
BLM inh: qHTS Assay for Inhibitors of Bloom's syndrome helicase (BLM); RecQ-like DNA helicase BLM (Homo sapiens), P54132; recombinant BLM DNA unwinding, fluorescence dequenching; Potency, µM (doses to about 56.1 µM), for the others: at the top dose activity change, negative = inhibition, most hits filed as inhibitors; hit rate 0.2% among 350,000; AID 2528, 2010;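 also: plate controls were vehicle for no effect and no enzyme for full effect; nearly all actives have a fitted effect of over 35% in size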
APEX1 inh: qHTS Assay for Inhibitors of the Human Apurinic/apyrimidinic Endonuclease 1 (APE1); hit rate 0.35% among 350,000; recombinant APE1, TAMRA/BHQ-2 abasic DNA cleavage fluorescence; Potency, µM (highest dose often 65.8 µM), inactives show at the top dose activity change, negative = inhibition, usual class: inhibitors; AID 2517, 2012;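 also: plate controls were vehicle for no effect and reference inhibitor for full effect; nearly all actives have a fitted effect of over 55% in size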
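Endonuclease cleavage of a quenched abasic-site DNA duplex (50 nM) by APE1 (0.75 nM) was tracked by TAMRA dequenching. Compounds were preincubated with enzyme 15 min at room temperature; data normalized to buffer-only and DMSO wells plus NSC13755 control.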
GoLoco inh red: qHTS Assay for Inhibitors of RGS12 GoLoco Motif Activity (Red Fluorophore); Guanine nucleotide-binding protein G(i) subunit alpha-1 (Homo sapiens), P63096; Gai1:RGS12 GoLoco peptide FP, rhodamine, 10 min; Potency, µM (highest dose often 61.6 µM), without a hit: at the highest dose activity, negative = inhibition, hits mostly inhibitors; hit rate 0.44% among 230,000; AID 880, 2007; active = well fitted inhibition curve with a large enough effect, not every such curve was filed as active; inactive = no such curve, though single readings can be large or run the other way; also: nearly all actives have a fitted effect of over 30% in size
L3MBTL1 inh: qHTS Assay for the Inhibitors of L3MBTL1; Lethal(3)malignant brain tumor-like protein 1 (Homo sapiens), Q9Y468; AlphaScreen L3MBTL1–H3K9me1 peptide binding; Potency, µM (top dose mostly 57.1 µM), for the others: top-dose activity, negative = inhibition, most hits filed as inhibitors; hit rate 0.66% among 230,000; AID 485360, 2010; also: nearly all actives have a fitted effect of over 60% in size
Target sequence (Q9Y468 whole entry, looked up): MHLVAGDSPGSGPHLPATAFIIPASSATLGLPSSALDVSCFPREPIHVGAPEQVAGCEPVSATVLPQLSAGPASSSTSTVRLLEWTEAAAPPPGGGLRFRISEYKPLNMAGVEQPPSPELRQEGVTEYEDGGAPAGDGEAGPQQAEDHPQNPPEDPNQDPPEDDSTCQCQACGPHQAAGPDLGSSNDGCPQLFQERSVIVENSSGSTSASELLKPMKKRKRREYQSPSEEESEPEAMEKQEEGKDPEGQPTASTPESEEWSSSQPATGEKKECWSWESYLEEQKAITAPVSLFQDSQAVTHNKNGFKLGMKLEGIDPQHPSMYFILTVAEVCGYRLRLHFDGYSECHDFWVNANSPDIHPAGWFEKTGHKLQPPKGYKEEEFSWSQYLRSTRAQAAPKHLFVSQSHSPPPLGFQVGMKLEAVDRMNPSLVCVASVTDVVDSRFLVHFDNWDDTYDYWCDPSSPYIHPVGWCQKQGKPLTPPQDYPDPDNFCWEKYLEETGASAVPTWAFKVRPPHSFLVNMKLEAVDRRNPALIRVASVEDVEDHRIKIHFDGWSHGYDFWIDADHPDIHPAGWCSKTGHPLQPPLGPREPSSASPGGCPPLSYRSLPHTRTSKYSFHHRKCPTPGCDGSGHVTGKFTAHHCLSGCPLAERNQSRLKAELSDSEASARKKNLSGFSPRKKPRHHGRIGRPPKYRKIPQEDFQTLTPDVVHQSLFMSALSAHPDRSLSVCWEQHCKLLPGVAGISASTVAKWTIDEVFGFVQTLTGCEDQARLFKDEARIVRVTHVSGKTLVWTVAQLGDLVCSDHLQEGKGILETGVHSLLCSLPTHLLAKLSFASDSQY
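L3MBTL1 50 nM + b-AHA-H3(1-15)K9me1 75 nM, 30 min RT; compound added, 30 min RT; streptavidin donor/Ni-chelate acceptor beads 10 ug/mL each final, 30 min RT dark; AlphaScreen read.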
RECQ1 conf: Confirmation qHTS Assay for Inhibitors of RecQ-Like Dna Helicase 1 (RECQ1) | shares compounds with RECQ1 inh-1 | RECQ1 helicase DNA unwinding, fluorescence | Potency, µM (series often up to 229 µM), for inactives: at the top dose activity change, negative = inhibition, hits mostly inhibitors | hit rate 28% among 610; also: nearly all actives have a fitted effect of over 45% in size
ADP FP counter: Counterscreen for RECQ1 Inhibitors: ADP Fluorescence Polarization Displacement Assay. AID 2711, 2010. ADP fluorescence polarization displacement counterscreen. hit rate 27% among 530. Potency, µM (series often up to 228 µM), inactives show top-dose activity change, negative = inhibition, most hits filed as inhibitors. shares compounds with RECQ1 inh-1; also: nearly all actives have a fitted effect of over 45% in size
RECQ1 inh-2: Confirmation qHTS Assay for Inhibitors of RecQ-Like Dna Helicase 1 (RECQ1) - Round 2 Cherry Picks; shares compounds with RECQ1 inh-1; recombinant RECQ1 DNA unwinding, red fluorescence; Potency, µM (highest dose often 119 µM), without a hit: top-dose activity, negative = inhibition, hits mostly inhibitors; hit rate 15% among 1,100; AID 504841, 2011; also: nearly all actives have a fitted effect of over 50% in size
* = called active by the depositor; i = inactive; ? = inconclusive; . = not tested or not shown; [ ] = remark or other dose. Unless noted, calls follow the shape of the dose curve; as a rule, active = well fitted curve in the direction sought with a large enough effect; inconclusive = small, poorly fitted or top-dose-only effect, or another doubt; inactive = no such curve, though single readings can be large; an effect the other way counts as inactive or inconclusive. Unless noted, % is scaled to controls: 0 for no effect and ±100 for the full control effect; potency is read from the fitted curve at half-maximal effect.

SMILES	RECQ1 inh-1	KDM4E inh	BLM inh	APEX1 inh	GoLoco inh red	L3MBTL1 inh	RECQ1 inh-2	others
COc1ccc2nc(NC(=O)C3CCCN(S(=O)(=O)c4cccc5nsnc45)C3)sc2c1 (stereo not drawn)	-20.9%	0.3%	-7.2%	-7.9%	8.7%	-6.9%	.	RECQ1 conf=-10.5%;ADP FP counter=24.1%
COc1ccccc1/C=C/C=N/n1c(-c2n[nH]c3c2CCC3)n[nH]c1=S	-1.7%	?	-14.5%	3.0%	8.4%	-19.8%	.
COc1cc(NC(=O)c2cccs2)c(C(=O)OCC(=O)NCc2ccco2)cc1OC	8.91µM*	?	?	?	-7.8%	.	?	RECQ1 conf=28.2µM*;ADP FP counter=?
O=C(Nc1ccc2cn[nH]c2c1)c1c(Cl)cccc1Cl	-4.7%	-3.9%	-3.7%	0.6%	-8.3%	9.9%	.
COc1ccc2[nH]c3c(C)c4ccncc4c(C)c3c2c1	22.4µM*	8.91µM*	41.6%	7.94µM*	15.1%	-0.8%	7.94µM*
Nc1nc2c(nc(Br)n2[C@@H]2O[C@H]3COP(=O)(O)O[C@H]3[C@@H]2O)c(=O)[nH]1	-1.9%	2.7%	-0.9%	2.3%	8.6%	.	.
CCN(CC)CCOC(c1ccccc1)c1ccc(C)cc1 (stereo not drawn)	2.2%	-3.9%	-3.2%	0.7%	7.1%	-1.2%	.
CC1=C(C(=O)N2CCN(c3ccccc3)CC2)C2(CCCCC2)OC1=O	.	.	-5.5%	.	.	.	.
Cc1ccc(NS(=O)(=O)c2cc(NC(=O)C(C)Oc3ccccc3)ccc2C)c(C)c1 (stereo not drawn)	-8.8%	5.8%	-14.0%	0.6%	13.1%	-8.1%	.
Cc1cccc(CNc2ncnc3ccc(-c4ccc5c(ccn5C)c4)cc23)c1	.	.	.	-1.6%	.	-11.6%	.
O=C1CCCC/C1=C\Nc1ccc(O)cc1	?	?	-9.1%	?	-28.1%	?	-25.4%
COc1ccc(C2=Nn3c(nnc3-c3ccccc3OC)SC2)cc1OC	15.6%	-0.4%	-8.0%	-1.9%	-5.2%	0.8%	.
CC1CCN(S(=O)(=O)c2ccc3c(c2)CCN3C(=O)CCC(=O)O)CC1	-0.8%	0.4%	0.6%	-0.8%	0.3%	4.6%	.	RECQ1 conf=3.5%;ADP FP counter=-1.4%
CN(C)CC1CCn2c(c(C3=C(c4cn(C)c5ccccc45)C(=O)NC3=O)c3ccccc32)C1 (stereo not drawn)	?	.	-5.2%	-4.6%	.	.	79.4µM*
COCCCNC(=O)c1[nH]c2ccccc2c1Sc1ccc(C)cc1	.	.	1.8%	.	.	.	.
COc1ccccc1N1C(=O)C2CC(C)=C(C)CC2C1=O (stereo not drawn)	i	14.4%	-4.9%	11.5%	-3.6%	-3.8%	.
C[C@@H](C(=O)Nc1ccc2ccccc2c1)[C@@H]1C[C@@]1(C)[C@@H](NS(=O)(=O)c1ccc(-c2ccccc2)cc1)c1ccccc1	-10.4%	?	0.0%	7.2%	9.2%	.	.
Cc1nc(-c2ccc(F)cc2)sc1CCNC(=O)C(=O)Nc1ccc2c(c1)OCO2	.	.	1.7%	.	.	.	.
CC1CCN(CCCn2c(=S)[nH]c3c(sc4ccc([N+](=O)[O-])cc43)c2=O)CC1	?	-15.5%	-1.4%	16.9%	-11.8%	15.1%	?
CCCN1C(=O)/C(=C/c2ccc(C)o2)SC1=Nc1ccc(OC)cc1	?	?	-6.1%	-6.3%	-16.7%	-14.9%	-25.8%
CC(=O)n1cc([C@H]2C=C(C(=O)Nc3ccccc3)O[C@@H](OCc3ccc(CO)cc3)C2)c2ccccc21	0.355µM*	-6.8%	-7.6%	-6.1%	14.3%	-6.1%	.	RECQ1 conf=3.1%[114 µM];ADP FP counter=4.1%[91.9 µM]
Cc1noc(NS(=O)(=O)c2ccc(N/C=C\C(=O)c3ccc(Br)cc3)cc2)c1C	?	-9.5%	-11.2%	-0.9%	11.1%	-18.4%	-21.6%
CC(=O)Oc1ccc(C(=O)[C@H]2[C@H]3C(=O)N(c4ccc5ccccc5c4)C(=O)[C@H]3[C@@H]3C=CC=NN32)cc1	31.6µM*	?	-10.6%	12.8%	23.6%	-7.2%	?
Fc1ccccc1Cn1c2[n+](c3ccc(C(F)(F)F)cc31)CCCCC2	-4.5%	10.5%	2.2%	-0.2%	8.2%	5.4%	.
O=C(O)/C=C/C(=O)N1Cc2cc3ccccc3nc2C1	?	-17.2%	-14.9%	70.0%	-3.8%	?	-21.9%
SMILES	RECQ1 inh-1	KDM4E inh	BLM inh	APEX1 inh	GoLoco inh red	L3MBTL1 inh	RECQ1 inh-2	others
COC(=O)C1=C(C)N(Cc2ccc(C)cc2)C(=O)/C1=C\c1ccc(O)c(OC)c1	5.5%	-27.5%	-7.1%	-6.8%	-25.7%	-20.2%	.
COc1ccc(C(=O)N2CCC(c3nc(-c4ccc(S(=O)(=O)N5CCCC5)cc4)no3)CC2)cc1	.	.	-3.1%	.	.	.	.
O=C(NC(Cc1ccccc1)C(=O)O)c1ccc(S(=O)(=O)N2CCCCC2)cc1 (stereo not drawn)	-4.4%	-1.7%	2.5%	2.9%	-0.5%	.	.	RECQ1 conf=11.6%;ADP FP counter=?
CC(C)c1ccc(OCC(=O)N2CCc3ccccc3C2)cc1	.	.	-4.8%	18.7%	.	2.3%	.
O=C(O)c1cccc(Cn2c(Cl)c(/C=N/NC(=O)c3cc4ccccc4cc3O)sc2=O)c1	4.47µM*	-21.4%	8.91µM*	?	9.7%	35.5µM*	.	RECQ1 conf=?;ADP FP counter=7.5%[91.9 µM]
Cc1ccc(C2=NN=C(NC(=O)CSc3nnc4c5ccccc5n(C)c4n3)SC2)cc1	11.2µM*	-0.7%	-17.1%	14.9%	-5.1%	-28.4%	.	RECQ1 conf=-2.4%[114 µM]
Cc1c(C(=O)NCc2ccc3c(c2)cc(C)n3C)cccc1[N+](=O)[O-]	?	?	-5.7%	?	-5.6%	-6.0%	-9.0%
COc1cccc([C@@H]2Nc3ccc(C(=O)O)cc3[C@@H]3C=CC[C@@H]32)c1OC	.	.	3.7%	.	.	.	.
N#CCCn1c(=O)c(-c2cccs2)nc2cnc(N3CCOCC3)nc21	-6.0%	.	1.1%	0.5%	3.5%	.	.
Cc1cccc(C(=O)Nc2ccc(C(=O)/C=C/c3cccnc3)cc2)c1	1.12µM*	-5.5%	-14.8%	3.3%	6.6%	-3.1%	?	RECQ1 conf=-7.8%[114 µM]

Compound activity as filed in PubChem BioAssay.
